Results taken from a collection of fitness landscapes (doi:10.1016/j.celrep.2020.107928).
In all, about 81,000 sequences were measured (“one-hybrid fitness for binding NBS DNA”: median about -0.1, highest 2% from about 0.36 on). The sample holds the highest values, similar sequences and a random draw of the others, so the mix is not that of the screen.

B1: Caulobacter ParB omega fusion; a variant is named by its letters at X, in order, B8GW30 (parent)
chain: MESVVVGEPGMSEGRRGLGRGLSALLGEVDAAPAQAPGEQLGGSREAPIEILQRNPDQPRRTFREEDLEDLSNSIREKGVLQPILVRPSPDTAGEYQIVAGERAWRAAQRAGLKTVPIMVRELDDLAVLEIGIIENVQRADLNVLEEALSYKVLMEKFERTQENIAQTIGKSXSHVANXMRLLXLPDEVQSYLVSGELTAXHARAIAAAADPVALAKQIIEGGLSVRETEALARKAPNLSAGKSKGGRPPRVKDTDTQALESDLSSVLGLDVSIDHRGSTGTLTITYATLEQLDDLCNRLTRGI

Variants of: B1
Experiment: one-hybrid fitness for binding NBS DNA (the Noc-binding site; scaled: cognate 1, non-cognate 0); higher = stronger binding
Details: with NBS DNA site
Method in brief: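 Values were rescaled so that cognate is 1 and non-cognate is 0. Each is a fitness, the log change in a variant's read ratio to wild type from Illumina reads of plasmids before and after selection, with three replicate libraries pooled and variants under 10 reads dropped. Selection of the Caulobacter ParB libraries, four specificity codons randomised, used E. coli USO with a HIS3 reporter, site 19 bp from the promoter, on M9-minus-histidine with 0.1 mM IPTG and 5 mM 3-AT for 48 hours at 37°C.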

Variant	one-hybrid fitness for binding NBS DNA
QMVP	≤ 0.2
QMKL	0.262
QMVR	0.424
QMKG	0.336
QMVD	≤ 0.2
QMKR	1.03
TAHS	≤ 0.2
IMVC	≤ 0.2
HTKM	≤ 0.2
KTGG	≤ 0.2
ETHC	≤ 0.2
RRGR	0.744
RRQR	0.765
RRLG	0.245
RRQF	0.221
RRGF	≤ 0.2
RRQK	0.261
RPDR	≤ 0.2
RRLR	0.702
RRDR	0.666
RRLQ	0.209
RRGQ	0.239
SFAS	≤ 0.2
HDCG	≤ 0.2
DQVR	≤ 0.2
KNLL	≤ 0.2

Variant	one-hybrid fitness for binding NBS DNA
DPPY	≤ 0.2
PPNW	≤ 0.2
ARKC	≤ 0.2
HVNI	≤ 0.2
HCSE	≤ 0.2
RRSM	0.311
RPER	≤ 0.2
RRNG	0.343
RERR	≤ 0.2
RRRR	0.904
RRNE	≤ 0.2
RCER	0.245
RRER	0.629
RGRR	0.336
RRSF	≤ 0.2
RRNR	0.813
RRSR	0.756
PAQI	≤ 0.2
TDSA	≤ 0.2
YSRC	≤ 0.2
RRCR	0.75
RRHR	0.771
RRWG	0.216
RRCC	0.325
RRCF	≤ 0.2
RRWR	0.732

Variant	one-hybrid fitness for binding NBS DNA
RRYR	0.728
RRHF	0.207
RRHQ	0.293
RRWK	0.249
ETHW	≤ 0.2
GAPL	≤ 0.2
TTDQ	≤ 0.2
QPFL	≤ 0.2
QGKK	≤ 0.2
MPVQ	≤ 0.2
KLMT	≤ 0.2
PRPV	≤ 0.2
TLPW	≤ 0.2
PPHD	≤ 0.2
RYTW	≤ 0.2
QTYL	≤ 0.2
QTVL	≤ 0.2
QCRL	0.401
DPRL	≤ 0.2
QTDL	≤ 0.2
DCRL	0.405
QMRL	0.287
QTRL	0.406
QPRL	≤ 0.2
QCKL	0.307
DIRL	≤ 0.2

Variant	one-hybrid fitness for binding NBS DNA
QTKL	0.395
DKKC	≤ 0.2
LTSP	≤ 0.2
DSLM	≤ 0.2
GRHR	≤ 0.2
VANW	≤ 0.2
RFPW	≤ 0.2
RCCM	≤ 0.2
PGLH	≤ 0.2
CHHR	≤ 0.2
QRKL	0.367
QRVL	≤ 0.2
QRYL	≤ 0.2
FRYF	≤ 0.2
INML	≤ 0.2
RHRN	≤ 0.2
RHRD	≤ 0.2
RHHS	0.443
RHNS	0.505
RHHD	≤ 0.2
RHNH	≤ 0.2
RHWS	≤ 0.2
RHRS	0.585
RHIS	≤ 0.2
RHDS	≤ 0.2
RHHN	≤ 0.2

Variant	one-hybrid fitness for binding NBS DNA
RHYS	0.376
MVLT	≤ 0.2
QIMY	≤ 0.2
AMWR	≤ 0.2
RYEA	≤ 0.2
SMFC	≤ 0.2
RFVV	≤ 0.2
KGDK	≤ 0.2
QCAY	0.21
QRAY	0.516
QRFY	0.392
QSAY	≤ 0.2
QCFY	0.213
QSFY	≤ 0.2
PAFP	≤ 0.2
VCPS	≤ 0.2
MCMN	≤ 0.2
DHRV	≤ 0.2
QRTF	0.294
QSTQ	≤ 0.2
QRTM	0.414
QSTM	≤ 0.2
QRTS	0.685
QRTG	0.356
QCTQ	≤ 0.2
QRTV	0.412

Variant	one-hybrid fitness for binding NBS DNA
QCTM	≤ 0.2
QRTQ	0.437
QPTV	≤ 0.2
QCTV	≤ 0.2
ATLR	≤ 0.2
IYRI	≤ 0.2
AKFY	≤ 0.2
IYLA	≤ 0.2
KPSG	≤ 0.2
GTKT	≤ 0.2
SIIE	≤ 0.2
QPTC	≤ 0.2
QPTK	≤ 0.2
QCTK	≤ 0.2
QRTN	0.429
QRTH	0.57
QPTH	≤ 0.2
QCTH	0.295
QRTP	0.263
QRTD	0.259
QRTC	0.395
QRTK	0.414
QCTC	≤ 0.2
LCDV	≤ 0.2
ANGR	≤ 0.2
